“And” between values parts separate entries of the source, which are not always exact repeats. Equal entries are not always repeated. Screen size: about 5,500 compounds; about 2,000 (36%) were called active. Not shown: some 18% with an inconclusive outcome. Cut-off read from the data, not from the text of the source: active = normalized growth mostly below about 0.91 (no sharp cut-off); inconclusive = no clear call, values can overlap the other calls; inactive = mostly above about 0.92. The list shows a part of the results.
Assay: chemical genetic growth profiling, strain panel (AID 1159580);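 note: tested at 20 µM; growth read once vehicle control cultures reached saturation at 30 °C; 1 = growth at the plate median or of vehicle wells; lower values mean less growth of the strain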
Conditions: S. cerevisiae deletion strains, growth OD

Measured: normalized growth

CS(=O)(=O)c1ccc([C@@H](O)[C@@H](CO)NC(=O)C(Cl)Cl)cc1
inactive: locus YAL013W, strain DEP1, stronger effect = lower value 0.978 | locus YAL021C, strain ccr4, stronger effect = lower value 1.05 | locus YAL026C, strain drs2, stronger effect = lower value 1.04 | locus YAL030W, strain snc1, stronger effect = lower value 1.01 | locus YBL061C, strain skt5, stronger effect = lower value 1.02 | locus YBR009C, strain hhf1, stronger effect = lower value 1.01 | locus YBR021W, strain FUR4, stronger effect = lower value 1.1 | locus YBR023C, strain chs3, stronger effect = lower value 1.04 | locus YBR171W, strain sec66, stronger effect = lower value 1.04 | locus YBR229C, strain ROT2, stronger effect = lower value 0.964 | locus YBR231C, strain swc5, stronger effect = lower value 1.02 | locus YBR279W, strain paf1, stronger effect = lower value 1.04 | locus YCL011C, strain gbp2, stronger effect = lower value 1.03 | locus YCL016C, strain dcc1, stronger effect = lower value 1.04 | locus YCL029C, strain bik1, stronger effect = lower value 0.981 | locus YCL069W, strain vba3, stronger effect = lower value 1.03 | locus YCR088W, strain abp1, stronger effect = lower value 1.03 | locus YDL005C, strain med2, stronger effect = lower value 1.02 | locus YDL035C, strain GPR1, stronger effect = lower value 0.988 | locus YDL040C, strain nat1, stronger effect = lower value 1.02 | locus YDL074C, strain BRE1, stronger effect = lower value 0.957 | locus YDL101C, strain DUN1, stronger effect = lower value 0.967 | locus YDL134C, strain PPH21, stronger effect = lower value 0.985 | locus YDL185W, strain tfp1, stronger effect = lower value 0.941 | locus YDL192W, strain arf1, stronger effect = lower value 0.981 | locus YDR001C, strain nth1, stronger effect = lower value 1.02 | locus YDR069C, strain doa4, stronger effect = lower value 1 | locus YDR101C, strain arx1, stronger effect = lower value 0.998 | locus YDR137W, strain rgp1, stronger effect = lower value 1.06 | locus YDR150W, strain NUM1, stronger effect = lower value 0.977 | locus YDR159W, strain sac3, stronger effect = lower value 0.942 | locus YDR162C, strain NBP2, stronger effect = lower value 0.954 | locus YDR195W, strain ref2 1.01 | locus YDR297W, strain sur2, stronger effect = lower value 1.02 | locus YDR318W, strain mcm21, stronger effect = lower value 0.998 | locus YDR334W, strain swr1, stronger effect = lower value 1.02 | locus YDR335W, strain msn5, stronger effect = lower value 1.04 | locus YDR388W, stronger effect = lower value 0.991 | locus YDR392W, strain spt3, stronger effect = lower value 0.947 | locus YDR502C, strain sam2, stronger effect = lower value 0.997 | locus YEL003W, strain gim4, stronger effect = lower value 1.01 | locus YEL037C, strain rad23, stronger effect = lower value 1.02 | locus YEL061C, strain CIN8 (second series), stronger effect = lower value 1.02 | locus YEL061C, strain CIN8, stronger effect = lower value 0.979 | locus YER015W, strain faa2, stronger effect = lower value 1.02 | locus YER016W, strain bim1, stronger effect = lower value 1.04 | locus YER110C, stronger effect = lower value 0.974 | locus YER111C, strain swi4, stronger effect = lower value 1.03 | locus YER155C, strain BEM2 (second series), stronger effect = lower value 1.03 | locus YER155C, strain BEM2, stronger effect = lower value 1 | locus YER167W, strain BCK2, stronger effect = lower value 0.985 | locus YFR010W, strain ubp6, stronger effect = lower value 1.02 | locus YGL078C, strain dbp3, stronger effect = lower value 1 | locus YGL086W, strain mad1, stronger effect = lower value 1 | locus YGL167C, strain pmr1, stronger effect = lower value 1.02 | locus YGL173C, strain kem1, stronger effect = lower value 1.02 | locus YGL227W, strain vid30, stronger effect = lower value 1.02 | locus YGL240W, strain doc1, stronger effect = lower value 0.996 | locus YGL248W, strain PDE1, stronger effect = lower value 0.968 | locus YGL253W, strain hxk2, stronger effect = lower value 1.05 | locus YGR078C, strain PAC10, stronger effect = lower value 0.993 | locus YGR135W, strain pre9, stronger effect = lower value 0.98 | locus YGR229C, strain SMI1, stronger effect = lower value 0.979 | locus YGR252W, strain gcn5, stronger effect = lower value 1.06 | locus YHR013C, strain ard1, stronger effect = lower value 1.05 | locus YHR027C, strain rpn1, stronger effect = lower value 1.02 | locus YHR030C, strain SLT2, stronger effect = lower value 0.983 and 0.994 | locus YHR079C, strain IRE1 (second series), stronger effect = lower value 0.998 | locus YHR079C, strain IRE1, stronger effect = lower value 0.982 | locus YHR094C, strain hxt1, stronger effect = lower value 0.991 | locus YHR129C, strain ARP1, stronger effect = lower value 0.989 | locus YHR142W, strain chs7, stronger effect = lower value 1.07 | locus YHR200W, strain rpn10, stronger effect = lower value 0.989 | locus YIL066C, strain RNR3, stronger effect = lower value 0.995 | locus YIL073C, strain SPO22, stronger effect = lower value 0.998 | locus YIL125W, strain kgd1, stronger effect = lower value 0.992 | locus YIR030C, strain dcg1, stronger effect = lower value 0.978 | locus YJL092W, strain hpr5, stronger effect = lower value 1.02 | locus YJL095W, strain BCK1 (second series), stronger effect = lower value 1.01 | locus YJL095W, strain BCK1, stronger effect = lower value 1 and 0.995 | locus YJL115W, strain asf1, stronger effect = lower value 1.04 | locus YJL129C, strain trk1, stronger effect = lower value 1.05 | locus YJL134W, strain LCB3, stronger effect = lower value 0.974 | locus YJL154C, strain vps35, stronger effect = lower value 1.03 | locus YJL164C, strain tpk1, stronger effect = lower value 1.01 | locus YJL166W, strain qcr8, stronger effect = lower value 1.02 | locus YJL168C, strain set2, stronger effect = lower value 0.985 | locus YJL187C, strain SWE1 (second series), stronger effect = lower value 0.975 | locus YJR043C, strain POL32, stronger effect = lower value 1.01 | locus YJR066W, strain TOR1, stronger effect = lower value 0.962 | locus YJR075W, strain HOC1, stronger effect = lower value 0.983

Reference: PubChem BioAssay AID1159580 (chemical genetic matrix, 2015)
